Measurements taken from PubChem BioAssay AID1159580 (chemical genetic matrix, 2015).
Several values for one entry are separate records, joined by “and”; a condition that tells them apart may be missing. Equal values may be shown once. Hit rate of the full screen: of about 5,500 compounds, about 2,000 (36%) were called active. About 18% were inconclusive and are not listed. Some of the results follow. Unmarked numbers belong to inactive results. No stated cut-off is given here; in the data, active means normalized growth mostly below about 0.91 (no sharp cut-off); inconclusive means no clear call, values can overlap the other calls; inactive means mostly above about 0.92.

Experiment: chemical genetic growth profiling, strain panel (AID 1159580);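 further: tested at 20 µM; growth read once vehicle control cultures reached saturation at 30 °C; 1 = growth at the plate median or of vehicle wells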
Details: growth OD

SMILES: Clc1ccc(C(c2ccccc2Cl)C(Cl)Cl)cc1 (stereo not given)
- normalized growth (S. cerevisiae deletion strains, locus YJR066W, strain TOR1, stronger effect = lower value): 0.894
- normalized growth (S. cerevisiae deletion strains, locus YJR075W, strain HOC1, stronger effect = lower value): 1
- normalized growth (S. cerevisiae deletion strains, locus YKL009W, strain mrt4, stronger effect = lower value): 0.98
- normalized growth (S. cerevisiae deletion strains, locus YKL068W, stronger effect = lower value): 0.995
- normalized growth (S. cerevisiae deletion strains, locus YKL085W, strain MDH1 (second series), stronger effect = lower value): 0.989
- normalized growth (S. cerevisiae deletion strains, locus YKL085W, strain MDH1, stronger effect = lower value): 0.989
- normalized growth (S. cerevisiae deletion strains, locus YKL160W, strain elf1, stronger effect = lower value): 0.923
- normalized growth (S. cerevisiae deletion strains, locus YKL190W, strain CNB1, stronger effect = lower value): 1.03
- normalized growth (S. cerevisiae deletion strains, locus YKR001C, strain vps1, stronger effect = lower value): 0.968
- normalized growth (S. cerevisiae deletion strains, locus YKR026C, strain gcn3, stronger effect = lower value): 0.979
- normalized growth (S. cerevisiae deletion strains, locus YKR091W, strain srl3, stronger effect = lower value): 0.976
- normalized growth (S. cerevisiae deletion strains, locus YLL001W, strain dnm1, stronger effect = lower value): 0.91
- normalized growth (S. cerevisiae deletion strains, locus YLL026W, stronger effect = lower value): 0.962
- normalized growth (S. cerevisiae deletion strains, locus YLL041C, strain sdh2, stronger effect = lower value): 0.972
- normalized growth (S. cerevisiae deletion strains, locus YLR027C, strain aat2, stronger effect = lower value): 0.889 (active)
- normalized growth (S. cerevisiae deletion strains, locus YLR039C, strain RIC1, stronger effect = lower value): 0.978
- normalized growth (S. cerevisiae deletion strains, locus YLR058C, strain SHM2, stronger effect = lower value): 0.994
- normalized growth (S. cerevisiae deletion strains, locus YLR102C, strain apc9, stronger effect = lower value): 0.993
- normalized growth (S. cerevisiae deletion strains, locus YLR113W, strain HOG1, stronger effect = lower value): 0.93
- normalized growth (S. cerevisiae deletion strains, locus YLR221C, strain rsa3, stronger effect = lower value): 0.927
- normalized growth (S. cerevisiae deletion strains, locus YLR258W, strain gsy2, stronger effect = lower value): 0.984
- normalized growth (S. cerevisiae deletion strains, locus YLR262C, strain YPT6 (second series), stronger effect = lower value): 0.881
- normalized growth (S. cerevisiae deletion strains, locus YLR262C, strain YPT6, stronger effect = lower value): 0.955
- normalized growth (S. cerevisiae deletion strains, locus YLR268W, strain sec22, stronger effect = lower value): 0.988
- normalized growth (S. cerevisiae deletion strains, locus YLR320W, strain mms22, stronger effect = lower value): 0.929
- normalized growth (S. cerevisiae deletion strains, locus YLR330W, strain CHS5, stronger effect = lower value): 1
- normalized growth (S. cerevisiae deletion strains, locus YLR342W, strain FKS1 (second series), stronger effect = lower value): 1
- normalized growth (S. cerevisiae deletion strains, locus YLR342W, strain FKS1, stronger effect = lower value): 0.999
- normalized growth (S. cerevisiae deletion strains, locus YLR357W, strain rsc2, stronger effect = lower value): 1.04
- normalized growth (S. cerevisiae deletion strains, locus YLR370C, strain arc18, stronger effect = lower value): 0.968
- normalized growth (S. cerevisiae deletion strains, locus YLR371W, strain rom2, stronger effect = lower value): 0.985
- normalized growth (S. cerevisiae deletion strains, locus YLR384C, strain iki3, stronger effect = lower value): 0.97
- normalized growth (S. cerevisiae deletion strains, locus YLR418C, strain cdc73, stronger effect = lower value): 0.91
- normalized growth (S. cerevisiae deletion strains, locus YML016C, strain PPZ1, stronger effect = lower value): 0.992
- normalized growth (S. cerevisiae deletion strains, locus YML032C, strain rad52, stronger effect = lower value): 0.979
- normalized growth (S. cerevisiae deletion strains, locus YML120C, strain ndi1, stronger effect = lower value): 0.932
- normalized growth (S. cerevisiae deletion strains, locus YML124C, strain tub3, stronger effect = lower value): 0.988
- normalized growth (S. cerevisiae deletion strains, locus YMR058W, strain fet3, stronger effect = lower value): 0.952
- normalized growth (S. cerevisiae deletion strains, locus YMR078C, strain ctf18, stronger effect = lower value): 0.984
- normalized growth (S. cerevisiae deletion strains, locus YMR125W, strain sto1, stronger effect = lower value): 0.991
- normalized growth (S. cerevisiae deletion strains, locus YMR129W, stronger effect = lower value): 0.972
- normalized growth (S. cerevisiae deletion strains, locus YMR205C, strain PFK2, stronger effect = lower value): 0.918
- normalized growth (S. cerevisiae deletion strains, locus YMR223W, strain ubp8, stronger effect = lower value): 0.978
- normalized growth (S. cerevisiae deletion strains, locus YMR231W, strain pep5, stronger effect = lower value): 0.97
- normalized growth (S. cerevisiae deletion strains, locus YMR263W, strain SAP30, stronger effect = lower value): 0.975
- normalized growth (S. cerevisiae deletion strains, locus YMR307W, strain GAS1, stronger effect = lower value): 0.986
- normalized growth (S. cerevisiae deletion strains, locus YNL067W, strain RPL9B, stronger effect = lower value): 0.993
- normalized growth (S. cerevisiae deletion strains, locus YNL071W, strain lat1, stronger effect = lower value): 0.907 (active)
- normalized growth (S. cerevisiae deletion strains, locus YNL128W, strain TEP1, stronger effect = lower value): 1.01 and 1.02
- normalized growth (S. cerevisiae deletion strains, locus YNL153C, strain GIM3, stronger effect = lower value): 1.01
- normalized growth (S. cerevisiae deletion strains, locus YNL183C, strain NPR1, stronger effect = lower value): 0.914
- normalized growth (S. cerevisiae deletion strains, locus YNL197C, strain WHI3, stronger effect = lower value): 1.1
- normalized growth (S. cerevisiae deletion strains, locus YNL209W, strain ssb2, stronger effect = lower value): 0.983
- normalized growth (S. cerevisiae deletion strains, locus YNL224C, strain SQS1, stronger effect = lower value): 1
- normalized growth (S. cerevisiae deletion strains, locus YNL233W, strain BNI4, stronger effect = lower value): 1.01
- normalized growth (S. cerevisiae deletion strains, locus YNL248C, strain rpa49, stronger effect = lower value): 0.99
- normalized growth (S. cerevisiae deletion strains, locus YNL250W, strain rad50, stronger effect = lower value): 0.987
- normalized growth (S. cerevisiae deletion strains, locus YNL271C, strain bni1, stronger effect = lower value): 0.987
- normalized growth (S. cerevisiae deletion strains, locus YNL298W, strain CLA4, stronger effect = lower value): 0.978
- normalized growth (S. cerevisiae deletion strains, locus YNL307C, strain MCK1, stronger effect = lower value): 0.912
- normalized growth (S. cerevisiae deletion strains, locus YNL322C, strain KRE1 (second series), stronger effect = lower value): 0.976
- normalized growth (S. cerevisiae deletion strains, locus YNL322C, strain KRE1, stronger effect = lower value): 1
- normalized growth (S. cerevisiae deletion strains, locus YNR049C, strain mso1, stronger effect = lower value): 0.978
- normalized growth (S. cerevisiae deletion strains, locus YNR052C, strain pop2, stronger effect = lower value): 0.985
- normalized growth (S. cerevisiae deletion strains, locus YOL006C, strain TOP1, stronger effect = lower value): 0.918
- normalized growth (S. cerevisiae deletion strains, locus YOL012C, strain htz1): 0.884
- normalized growth (S. cerevisiae deletion strains, locus YOL147C, strain pex11, stronger effect = lower value): 0.991
- normalized growth (S. cerevisiae deletion strains, locus YOR001W, strain rrp6, stronger effect = lower value): 0.931
- normalized growth (S. cerevisiae deletion strains, locus YOR061W, strain CKA2, stronger effect = lower value): 1
- normalized growth (S. cerevisiae deletion strains, locus YOR069W, strain VPS5, stronger effect = lower value): 1.01
- normalized growth (S. cerevisiae deletion strains, locus YOR070C, strain gyp1, stronger effect = lower value): 0.996
- normalized growth (S. cerevisiae deletion strains, locus YOR080W, strain dia2, stronger effect = lower value): 0.969
- normalized growth (S. cerevisiae deletion strains, locus YOR083W, strain WHI5, stronger effect = lower value): 0.921
- normalized growth (S. cerevisiae deletion strains, locus YOR106W, strain vam3, stronger effect = lower value): 0.888
- normalized growth (S. cerevisiae deletion strains, locus YOR136W, strain idh2, stronger effect = lower value): 0.976
- normalized growth (S. cerevisiae deletion strains, locus YOR144C, strain elg1, stronger effect = lower value): 0.991
- normalized growth (S. cerevisiae deletion strains, locus YOR184W, strain ser1, stronger effect = lower value): 0.963
- normalized growth (S. cerevisiae deletion strains, locus YOR231W, strain MKK1, stronger effect = lower value): 0.948
- normalized growth (S. cerevisiae deletion strains, locus YOR265W, strain rbl2, stronger effect = lower value): 0.97
- normalized growth (S. cerevisiae deletion strains, locus YOR270C, strain vph1, stronger effect = lower value): 0.789
- normalized growth (S. cerevisiae deletion strains, locus YOR290C, strain snf2, stronger effect = lower value): 0.983
- normalized growth (S. cerevisiae deletion strains, locus YOR316C, strain cot1, stronger effect = lower value): 0.984
- normalized growth (S. cerevisiae deletion strains, locus YPL051W, strain arl3, stronger effect = lower value): 0.956
- normalized growth (S. cerevisiae deletion strains, locus YPL055C, strain LGE1, stronger effect = lower value): 1.03
- normalized growth (S. cerevisiae deletion strains, locus YPL078C, strain atp4, stronger effect = lower value): 0.889 (active)
- normalized growth (S. cerevisiae deletion strains, locus YPL106C, strain sse1, stronger effect = lower value): 1
- normalized growth (S. cerevisiae deletion strains, locus YPL240C, strain hsp82, stronger effect = lower value): 0.983
- normalized growth (S. cerevisiae deletion strains, locus YPL241C, strain CIN2, stronger effect = lower value): 1.01
- normalized growth (S. cerevisiae deletion strains, locus YPL256C, strain CLN2, stronger effect = lower value): 0.908
- normalized growth (S. cerevisiae deletion strains, locus YPR119W, strain clb2, stronger effect = lower value): 0.991
- normalized growth (S. cerevisiae deletion strains, locus YPR141C, strain kar3, stronger effect = lower value): 0.995
- normalized growth (S. cerevisiae deletion strains, locus YPR163C, strain tif3, stronger effect = lower value): 0.992
- normalized growth (S. cerevisiae deletion strains, locus YPR167C, strain met16, stronger effect = lower value): 0.989
- normalized growth (S. cerevisiae deletion strains, strain wtn01, stronger effect = lower value): 0.977
- normalized growth (S. cerevisiae strains, strain wild type, stronger effect = lower value): 1.01
